The text below walks through data of PubChem BioAssay (Tox21).

SMILES strings stand for the structures. A number with no mark means an inactive call. Records with an inconclusive call do not appear. Activity calls are given as the source filed them. Unless noted, the call rests on the fitted dose curve.

The nature of assay [1]: Nuclear factor erythroid 2-related factor 2/antioxidant responsive element (Nrf2/ARE) small molecule agonists: qHTS cell viability counter screen in human keratinocytes (AID 1919968; active means well fitted curve in the direction sought with a large enough effect in the repeat runs; an effect the other way counts as inactive or inconclusive; further: nearly all actives have a fitted effect of over 55% in size; further: potency means the concentration at half of the fitted maximal effect). In a few lines:
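Stably transfected HaCaT (KeratinoSens), 1,500/well. Test agents in DMSO were applied for 23 h, 37 C/5% CO2. CellTiter-Fluor was incubated 1 h before the fluorescence read.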
(In qHTS, concentration-response curves come from the screen itself.)

Assay [2] is described as follows: Nuclear factor erythroid 2-related factor 2/antioxidant responsive element (Nrf2/ARE) small molecule agonists: luciferase reporter gene qHTS assay in human keratinocytes (AID 1919969). Further: nearly all actives have a fitted effect of over 35% in size. Further: potency means the concentration at half of the fitted maximal effect.
In assay [3] the target is KiSS-1 receptor (Homo sapiens) (UniProt Q969F8). Description: Human kisspeptin (KISS1R) small molecule agonists, calcium flux assay in KISS1R-HEK293 cells (AID 1920064; active means well fitted curve in the direction sought with a large enough effect in the repeat runs; an effect the other way counts as inactive or inconclusive). The method, boiled down: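 After overnight (18 h) culture at 37 C/5% CO2, human KISS1R-HEK293 cells received calcium dye for 1 h, then test compound; emission at 540 nm (excitation 480 nm) was tracked for 3 min.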
Background: Calcium flux is commonly read through the fluorescence of an indicator in the cells.

Assay [4] is described as follows: G protein-coupled receptor (GPCR) small molecule agonists, calcium flux assay: HEK293 wild type cell line counter screen (AID 1920065). In a few lines: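 Following 18 h incubation at 37 C/5% CO2, plates got calcium dye for 1 h; compounds, ATP or DMSO were then pinned in and fluorescence followed kinetically (480/540 nm).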
A short description of assay [5]: p53 small molecule agonists, cell-based qHTS assay with human liver microsomes (AID 1963577).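 Further: p53 response element beta-lactamase reporter cells with liver microsomes plus NADPH.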 The method, boiled down:
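HLM-supplemented p53RE-bla reporter assay: 16 h compound exposure at 37 C, microsomes and NADPH each 0.5 mg/mL final, read by fluorescence intensity.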

Assay [6] is described as follows: p53 small molecule agonists, cell-based qHTS assay with rat liver microsomes (AID 1963578). The method, boiled down: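 Quantitative HTS of the Tox21 10K library: p53RE-bla cells, rat liver microsomes plus NADPH at 0.5 mg/mL final each, 16 h at 37 C, beta-lactamase fluorescence detection.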
Assay [7] is described as follows: p53 small molecule agonists, cell-based qHTS assay with rat liver microsomes: qHTS cell viability counter screen (AID 1963580). Further: nearly all actives have a fitted effect of over 45% in size. Further: potency means the concentration at half of the fitted maximal effect. In a few lines:
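Cytotoxicity counter screen: intracellular ATP read by CellTiter-Glo luminescence in the p53 reporter wells. HCT-116 p53RE-bla cells were treated for 16 h at 37 C alongside rat liver microsomes and NADPH, each 0.5 mg/mL final.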

Assay [8] in a line: p53 small molecule agonists, cell-based qHTS assay: qHTS cell viability counter screen (AID 1963581). Further: nearly all actives have a fitted effect of over 45% in size. Further: potency means the concentration at half of the fitted maximal effect. In a few lines:
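qHTS counter screen: 16 h compound exposure at 37 C of p53RE-bla HCT-116 cells (4,000 per well, seeded 5 h prior), cell viability by ATP luminescence.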

For assay [9], the target named is 5-hydroxytryptamine receptor 2A (Homo sapiens) (UniProt P28223). Description: 5-hydroxytryptamine receptor 2A (HTR2A) small molecule antagonists, cell-based qHTS assay (AID 1963586). Further: nearly all actives have a fitted effect of over 45% in size. The method, boiled down: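 CHO cells stably expressing human HTR2A were plated for 18 h at 37 C, then loaded with calcium dye for 1 h. Compounds were preincubated 5 min at room temperature before DOI (4 nM solution) was added. Kinetic fluorescence was read for 3 min.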

Assay [10] shares this target. Description: 5-hydroxytryptamine receptor 2A (HTR2A) small molecule agonists, cell-based qHTS assay (AID 1963587). Further: nearly all actives have a fitted effect of over 30% in size. Further: potency means the concentration at half of the fitted maximal effect. In a few lines: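 Kinetic calcium-flux fluorescence (2 min, 1 sec intervals) after compound addition in agonist mode. HTR2A-CHO cells were cultured 18 h, then dye-loaded 1 h at 37 C.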
For assay [11], the target named is Muscarinic acetylcholine receptor M1 (Homo sapiens) (UniProt P11229). Description: Cholinergic receptor muscarinic 1 (CHRM1) small molecule antagonists, cell-based qHTS assay (AID 1963588). Further: nearly all actives have a fitted effect of over 40% in size. Further: potency means the concentration at half of the fitted maximal effect. In a few lines: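 Compounds were tested at 15 concentrations in three independent runs. Dye-loaded CHRM1-CHO cells were exposed 5 min at room temperature before stimulation by acetylcholine added at 50nM. Intracellular calcium was read kinetically on FDSS for 3 min.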

Assay [12] has the same target. Description: Cholinergic receptor muscarinic 1 (CHRM1) small molecule agonists, cell-based qHTS assay (AID 1963589). Further: nearly all actives have a fitted effect of over 35% in size. Further: potency means the concentration at half of the fitted maximal effect. In a few lines:
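Kinetic fluorescence (1 s intervals) of calcium-sensitive dye in human M1 CHO cells after compound addition; cells pre-incubated 18 h at 37 C/5% CO2 and dye-loaded 1 h.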

Assay [13] deals with Beta-2 adrenergic receptor (Homo sapiens) (UniProt P07550). Description: Adrenergic beta2 receptor (ADRB2) small molecule antagonists, cell-based qHTS assay (AID 1963592). Further: nearly all actives have a fitted effect of over 50% in size. Further: potency means the concentration at half of the fitted maximal effect. In a few lines: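 Assay format: CHO-ADRB2 cells, 18-20hr seeding at 37C/5% CO2, then compound plus 1nM isoproterenol agonist mix for 0.5hr RT. Homogeneous time-resolved fluorescence cAMP detection after 1hr, expressed as 665/615 nm ratio.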

Assay [14] concerns the target D(2) dopamine receptor (Homo sapiens) (UniProt P14416). As to the kind of experiment: Dopamine D2 receptor (DRD2) small molecule agonists, cell-based qHTS assay (AID 1963594). Further: nearly all actives have a fitted effect of over 35% in size. In a few lines: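 cAMP accumulation in DRD2-HEK293 cells measured by HTRF after 1 h detection; compounds added 10 min before NKH477 (200nM […]) forskolin-analogue stimulation, 30 min at room temperature, with Ro20-1724 present at 0.1 mM final.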

Assay [15] is described as follows: p53 small molecule agonists, cell-based qHTS assay with human liver microsomes: qHTS cell viability counter screen (AID 1963579). Further: nearly all actives have a fitted effect of over 45% in size. Further: potency means the concentration at half of the fitted maximal effect. In a few lines: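 Viability of p53RE-bla cells is measured as CellTiter-Glo luminescence following a 16 h, 37 C incubation with compound, liver microsomes from human donors and NADPH.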
Assay [16] in a line: p53 small molecule agonists, cell-based qHTS assay (AID 1963582; active means well fitted activation curve with a large enough effect in the signal ratio in the repeat runs, not every such curve was filed as active; the % refers to the signal ratio). The method, boiled down:
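Measured: fluorescence from cleaved LiveBLAzer substrate. System: p53RE-bla cells, 16 h compound treatment at 37 C, 2 h substrate step at room temperature.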

The nature of assay [17]: cAMP Responsive Elements (CRE) small molecule antagonists, cell-based qHTS assay (AID 1963591; active means well fitted inhibition curve with a large enough effect in the signal ratio in the repeat runs, not every such curve was filed as active; the % refers to the signal ratio). The method, boiled down: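 Reporter line CRE-bla HEK 293T in dialyzed-FBS DMEM; cells preincubated 18 h, treated 3 h with compound plus NKH477 (0.25 uM final); LiveBLAzer FRET, 2 h RT.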
For assay [18], the target named is D(2) dopamine receptor (Homo sapiens) (UniProt P14416). Description: Dopamine D2 receptor (DRD2) small molecule antagonists, cell-based qHTS assay (AID 1963595; active means well fitted inhibition curve with a large enough effect in the signal ratio in the repeat runs, with a control signal flat; the % refers to the signal ratio; further: potency means the concentration at half of the fitted maximal effect). The method, boiled down:
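Human DRD2 antagonist qHTS measuring cAMP by HTRF. The cells are exposed to compound for 10 min, then to NKH477 (200 nM) and quinpirole (12 nM) for 30 min at RT, with Ro20-1724 (0.1 mM) present throughout.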

A short description of assay [19]: cAMP Responsive Elements (CRE) small molecule agonists, cell-based qHTS assay (AID 1963590). In a few lines:
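Test agents in DMSO were incubated 3 h at 37 C/5% CO2 with CRE-bla HEK 293T cells seeded 18 h earlier; LiveBLAzer B/G FRET substrate was added and read after 2 h at room temperature.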

Chain of Beta-2 adrenergic receptor (Homo sapiens) (P07550 whole entry, looked up): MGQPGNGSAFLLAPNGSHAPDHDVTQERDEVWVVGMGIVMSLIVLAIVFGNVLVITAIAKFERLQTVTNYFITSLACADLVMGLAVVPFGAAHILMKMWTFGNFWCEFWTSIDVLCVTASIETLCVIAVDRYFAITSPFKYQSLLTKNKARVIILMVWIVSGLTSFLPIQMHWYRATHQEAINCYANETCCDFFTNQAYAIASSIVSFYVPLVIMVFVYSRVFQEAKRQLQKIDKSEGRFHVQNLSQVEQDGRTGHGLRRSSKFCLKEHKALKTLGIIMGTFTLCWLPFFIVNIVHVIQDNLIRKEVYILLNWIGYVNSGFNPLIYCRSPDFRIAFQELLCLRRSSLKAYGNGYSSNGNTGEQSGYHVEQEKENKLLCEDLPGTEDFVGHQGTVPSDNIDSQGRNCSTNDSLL
Chain of D(2) dopamine receptor (Homo sapiens) (P14416 whole entry, looked up): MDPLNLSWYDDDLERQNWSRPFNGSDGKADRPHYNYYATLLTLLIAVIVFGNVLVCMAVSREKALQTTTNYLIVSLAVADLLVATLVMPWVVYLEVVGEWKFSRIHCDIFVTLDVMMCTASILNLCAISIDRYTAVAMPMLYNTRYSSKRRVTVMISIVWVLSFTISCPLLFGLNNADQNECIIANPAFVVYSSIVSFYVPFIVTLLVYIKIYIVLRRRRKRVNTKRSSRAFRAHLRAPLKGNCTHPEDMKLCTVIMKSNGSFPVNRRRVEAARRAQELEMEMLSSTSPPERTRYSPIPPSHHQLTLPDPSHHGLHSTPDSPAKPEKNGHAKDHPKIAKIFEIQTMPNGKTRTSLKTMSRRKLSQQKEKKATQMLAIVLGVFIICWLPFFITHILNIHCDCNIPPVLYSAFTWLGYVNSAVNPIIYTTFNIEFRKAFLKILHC
Chain of 5-hydroxytryptamine receptor 2A (Homo sapiens) (P28223 whole entry, looked up): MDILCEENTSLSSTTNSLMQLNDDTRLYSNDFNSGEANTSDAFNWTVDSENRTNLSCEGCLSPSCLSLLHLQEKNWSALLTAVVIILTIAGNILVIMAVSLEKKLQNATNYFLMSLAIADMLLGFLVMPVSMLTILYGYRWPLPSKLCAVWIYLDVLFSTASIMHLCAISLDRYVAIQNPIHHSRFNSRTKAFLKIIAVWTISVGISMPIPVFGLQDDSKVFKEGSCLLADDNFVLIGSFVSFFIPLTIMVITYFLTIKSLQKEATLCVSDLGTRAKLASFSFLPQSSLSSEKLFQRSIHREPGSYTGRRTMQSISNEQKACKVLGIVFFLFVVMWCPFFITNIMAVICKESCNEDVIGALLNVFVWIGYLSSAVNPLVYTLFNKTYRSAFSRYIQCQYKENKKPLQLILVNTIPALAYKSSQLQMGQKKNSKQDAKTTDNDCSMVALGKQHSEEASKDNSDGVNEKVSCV
Chain of Muscarinic acetylcholine receptor M1 (Homo sapiens) (P11229 whole entry, looked up): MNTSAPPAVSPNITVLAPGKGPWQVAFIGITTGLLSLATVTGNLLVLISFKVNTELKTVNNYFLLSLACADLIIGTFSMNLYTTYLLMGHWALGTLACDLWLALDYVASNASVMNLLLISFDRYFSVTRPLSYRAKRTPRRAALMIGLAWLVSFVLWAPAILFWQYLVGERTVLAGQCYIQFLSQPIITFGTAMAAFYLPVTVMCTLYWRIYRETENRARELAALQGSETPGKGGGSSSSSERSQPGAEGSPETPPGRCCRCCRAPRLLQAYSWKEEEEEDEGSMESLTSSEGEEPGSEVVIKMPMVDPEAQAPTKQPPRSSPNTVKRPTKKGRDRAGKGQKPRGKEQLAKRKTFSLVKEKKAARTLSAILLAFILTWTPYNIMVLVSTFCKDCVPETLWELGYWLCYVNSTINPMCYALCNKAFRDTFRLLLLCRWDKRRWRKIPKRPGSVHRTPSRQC
Chain of KiSS-1 receptor (Homo sapiens) (Q969F8 whole entry, looked up): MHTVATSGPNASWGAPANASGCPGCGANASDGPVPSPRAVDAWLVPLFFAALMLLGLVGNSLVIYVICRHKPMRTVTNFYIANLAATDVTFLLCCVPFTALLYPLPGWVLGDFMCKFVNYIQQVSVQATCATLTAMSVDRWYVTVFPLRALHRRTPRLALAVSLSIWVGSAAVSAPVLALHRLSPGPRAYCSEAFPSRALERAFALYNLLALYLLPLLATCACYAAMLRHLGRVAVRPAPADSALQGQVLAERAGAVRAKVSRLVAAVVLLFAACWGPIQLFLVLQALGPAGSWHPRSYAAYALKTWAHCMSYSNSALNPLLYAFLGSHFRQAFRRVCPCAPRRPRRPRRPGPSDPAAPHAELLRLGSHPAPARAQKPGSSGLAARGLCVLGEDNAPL

Consider `O=C1OC(O)C(C(Cl)Cl)=C1Cl` (stereo not given), for which the values for the Potency in [1] and in assay [2] were 63 µM (active) and 25.1 µM (active), respectively. In addition, the outcome in assay [3] and in [4] was inactive. Besides, the Potency result in assay [5], in [6], in assay [7], in [8], in assay [9] and in assay [10] was “inactive” in each case. Further, the Potency entry in assay [11], in [12], in assay [13] and in [14] was “inactive” throughout.

Consider `CO/N=C(\C(=O)O)c1csc(NC(=O)CCl)n1`, for which the Potency result in assay [1], in assay [2], in assay [5], in assay [6], in assay [15] and in assay [7] was “inactive” in each case. The Potency result in assay [16], in [9], in assay [10], in assay [11], in [12] and in [17] was “inactive” in each case. Besides, the Potency entry in assay [13], in assay [14] and in [18] was “inactive” throughout. In addition, the outcome in assay [3] and in assay [4] was inactive.

With `CN1CCN(c2c(F)cc3c(=O)c(C(=O)O)cn4c3c2SCC4)CC1`, the Potency entry in [1], in assay [2], in [5], in [6], in assay [15] and in [7] was “inactive” throughout. Besides, the Potency entry in assay [9], in assay [10], in [11], in [12], in assay [13] and in [18] was “inactive” throughout. In addition, the result in assay [3] and in assay [4] was inactive.

Regarding `CC(=O)OCC(C)C`, the Potency entry in assay [1], in assay [2], in assay [5], in [6], in assay [15] and in assay [7] was “inactive” each time. In addition, the Potency result in [16], in assay [9], in assay [10], in assay [12], in assay [19] and in assay [17] was “inactive” each time. Besides, the Potency entry in assay [13] and in [14] was “inactive” each time. Also, the outcome in [3] and in assay [4] was inactive.

Consider `Nc1ncnc(Nc2ccccc2)n1`, for which the Potency entry in assay [1], in assay [2], in assay [5], in assay [6], in assay [7] and in assay [8] was “inactive” in each case. Moreover, the Potency result in [16], in [9], in assay [10], in [11], in assay [12] and in assay [19] was “inactive” each time. For the same compound, the Potency entry in [17], in [13], in assay [14] and in assay [18] was “inactive” each time. Moreover, the outcome in [3] and in assay [4] was inactive.

Turning to `Cc1cc(Br)ccc1NC(=O)CCl`, the Potency in [1] is 30.6 µM (active); in assay [2] it was 13.7 µM (active). In addition, the result in assay [3] and in assay [4] was inactive. Also, the Potency result in [5], in assay [6], in [15], in assay [7], in [10] and in [11] was “inactive” throughout. For the same compound, the Potency entry in assay [13], in assay [14] and in assay [18] was “inactive” in each case.

Consider `Cc1cc(O)c(C(C)(C)C)cc1Sc1cc(C(C)(C)C)c(O)cc1C`, for which the Potency in [1] was 13.7 µM (active); in assay [15], 9.11 µM (active); in assay [7], 20.4 µM (active); in assay [8], 5.75 µM (active); in assay [10], 43.6 µM (active); in assay [11] it was 26.5 µM (active). Moreover, the Potency was 48.9 µM (active) in assay [12], 27.3 µM (active) in assay [13] and 21.6 µM (active) in assay [18]. Besides, the Potency entry in [2], in [5], in assay [6], in [9] and in [14] was “inactive” throughout. Also, the outcome in assay [3] and in [4] was inactive.

As to `O=S(=O)(Cl)c1c(Cl)cccc1Cl`, the Potency result in [1], in assay [2], in assay [5], in assay [6], in assay [15] and in [8] was “inactive” throughout. For the same compound, the Potency entry in assay [9], in assay [10], in assay [11], in assay [12], in assay [19] and in assay [17] was “inactive” each time. Besides, the Potency entry in assay [13], in assay [14] and in [18] was “inactive” throughout. Further, the outcome in assay [3] and in assay [4] was inactive.
